Compound activity: PubChem, Broad Institute
The list is not random: actives were taken first. Their share in the collection is about 1.4%.
RAD54 inh: inhibitors of human RAD54 branch migration, primary screen, biochemical, fluorescence, single point | RAD54 Holliday junction branch migration, FAM/BHQ fluorescence | inhibition, % at 10.4 µM | hit rate 0.14% among 360,000 | AID 602329, 2012;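 active = mean normalized replicate activity at least 40 and at least half of replicates scoring 40 or more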;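 note: 0% = median of neutral control wells and 100% = median of positive control wells; inhibitors cause a drop in the FAM fluorescence signal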
AF4-AF9 inh: inhibitors of AF4 peptide binding to AF9, primary screen, biochemical, AlphaScreen, biotin-AF4 peptide, FLAG-AF9, single point. Protein AF-9 (Homo sapiens), P42568. inhibition, % at 10 µM. hit rate 0.47% among 350,000. AID 651704, 2012;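 active = every replicate reaching a set inhibition limit, whatever the replicate mean, cut at about 25% in these data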;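 note: 0% = plate neutral control median and 100% = total signal loss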
Target sequence (P42568 whole entry, looked up): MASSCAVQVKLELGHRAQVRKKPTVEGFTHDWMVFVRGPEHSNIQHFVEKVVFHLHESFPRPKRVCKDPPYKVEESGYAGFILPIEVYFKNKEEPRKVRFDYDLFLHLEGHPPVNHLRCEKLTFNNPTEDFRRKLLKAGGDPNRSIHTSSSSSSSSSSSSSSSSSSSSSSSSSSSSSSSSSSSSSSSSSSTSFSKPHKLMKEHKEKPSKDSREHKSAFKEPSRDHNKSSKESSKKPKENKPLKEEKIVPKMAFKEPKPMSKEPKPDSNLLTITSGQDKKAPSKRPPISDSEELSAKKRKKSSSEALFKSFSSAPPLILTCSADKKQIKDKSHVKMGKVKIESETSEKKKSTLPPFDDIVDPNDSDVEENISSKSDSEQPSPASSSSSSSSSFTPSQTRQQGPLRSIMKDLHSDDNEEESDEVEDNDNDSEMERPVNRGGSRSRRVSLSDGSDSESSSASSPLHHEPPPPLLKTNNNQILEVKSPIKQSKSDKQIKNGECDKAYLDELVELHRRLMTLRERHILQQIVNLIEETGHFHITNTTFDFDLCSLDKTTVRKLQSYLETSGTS
PGC1a acetyl inh: inhibitors of PGC1a acetylation signal, primary screen, cell-based, U2OS, AlphaScreen, inhibitor mode; AlphaScreen anti-acetyl-lysine; with virally co-expressed GCN5 acetyltransferase; inhibition, % at 15.6 µM; hit rate 0.17% among 350,000; AID 651687, 2012;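 active = every replicate shows inhibition of at least 40%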;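 note: 0% = neutral control wells and 100% = positive control wells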
ERAP1 inh: human ERAP1 aminopeptidase inhibitors, primary screen, biochemical, single point, plate reader | hit rate 0.15% among 340,000 | Endoplasmic reticulum aminopeptidase 1 (Homo sapiens), Q9NZ08 | AID 652197, 2013 | recombinant ERAP1, Leu-AMC fluorescence, 60 min | inhibition, % at 10.7 µM;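 active = mean replicate inhibition of at least 30%, or all replicates individually reaching that 30% level; inactive = mean below 30% and not every replicate reaching it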;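 note: 0% = neutral control wells and 100% = L-leucinethiol positive control wells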
RAD52 inh: RAD52 DNA annealing inhibitors, primary screen, biochemical, FRET, single point, set 2; inhibition, % at 18.7 µM; hit rate 0.46% among 360,000; DNA repair protein RAD52 homolog (Homo sapiens), P43351; recombinant RAD52 DNA annealing, FRET fluorescence;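 active = every replicate showing at least 50% inhibition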
GSIS activator: GLuc luminescence reporter in INS-1E cells, primary screen for activators of glucose-dependent secretion of insulin | activation, % at 16.6 µM | hit rate 0.61% among 370,000 | AID 743287, 2014 | INS-1E GLuc reporter insulin secretion, 2-3 h;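 active = lowest replicate activation of at least 40%, so every replicate reaches that level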;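 note: 0% = median of neutral control wells and 100% = median of IBMX positive control wells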
The depositor's hits bear a star; ? = inconclusive; . = no result given; ! = not active in a repeat.

SMILES	RAD54 inh	AF4-AF9 inh	PGC1a acetyl inh	ERAP1 inh	RAD52 inh	GSIS activator
CCN(CC)CCNc1nc2cc(OC)c(OC)cc2c2nc(-c3ccccc3)nn12	106*	.	6	.	.	10
CC(=O)c1ccc(NC(=O)CNC2CCCCC2)cc1	4	4	-1	2	11	-11
COc1ccc2c3c([nH]c2c1)[C@H](CO)N(C(C)=O)CC31CN(C(C)=O)C1	.	-1	-1	3	2	6
Cc1ccc(-c2[nH]ncc2/C=N/n2c(COc3ccccc3C)nc3ccccc3c2=O)cc1	-2	.	3	.	.	197*
C[C@@H]1CN([C@H](C)CO)S(=O)(=O)c2ccc(C3=CCCC3)cc2O[C@H]1CN(C)S(C)(=O)=O	.	.	-5	.	.	14
CCC(=O)N1C[C@H](C)[C@H](OC)CN(C)C(=O)c2cc(NC(=O)c3cc(C)on3)ccc2OC[C@@H]1C	.	.	21	.	.	4
C[C@H](CO)N1C[C@H](C)[C@@H](CN(C)S(C)(=O)=O)Oc2ncc(C3=CCCCC3)cc2C1=O	.	.	0	.	.	-4
C[C@@H](NC(=O)C[C@H]1C=C[C@@H](NC(=O)C2CCC2)[C@H](CO)O1)c1ccccc1	0	3	.	4	0	18
COc1cccc(-c2sc3ccc(OC)cc3c2-c2ccc(OCCN(C)C)cc2)c1	3	11	.	-1	-34	132*
Cc1ccc(S(=O)(=O)NC[C@H]2CC[C@H]3[C@H](CN3Cc3cc(-c4ccccc4)on3)O2)cc1	.	-1	-10	1	-11	.
Cc1ccc(-c2ccc(C3[C@@H]4CN(Cc5cccnc5)C[C@H]3N4)cc2)cc1 (stereo partly drawn)	.	17	-11	4	53*!	-20
C[C@H](CO)N1C[C@H](C)[C@@H](CN(C)Cc2ccc(C(F)(F)F)cc2)Oc2ccc(NS(=O)(=O)c3ccc(F)cc3)cc2C1=O	-6	0	103*	2	4	-24
Fc1ccccc1-c1nnc2ccc3ccccc3n12	3	-11	7	6	-6	53*
COc1ccc2c3c(n(C)c2c1)[C@H](CO)NCC31CN(Cc2cc(-c3ccccc3)on2)C1	.	40*	-27	1	80*	-3
CO[C@H]1CN(C)C(=O)c2cc(NC(=O)Nc3ccccc3)ccc2OC[C@@H](C)N(CC2CC2)C[C@H]1C	6	0	6	0	-2	-1
CC(C)Nc1nc(NCCN2CCCC2)c2sc(-c3ccccc3)cc2n1	18	18	-2	16	76*	-4
Cc1ccc(S(=O)(=O)Nc2ccc3c(c2)C(=O)N([C@H](C)CO)C[C@@H](C)[C@H](CN(C)C(=O)Nc2ccccc2)OCCCC[C@H](C)O3)cc1	.	.	.	.	.	-22
COc1ccc2c3c(n(C)c2c1)[C@H](CO)N(C(=O)CN(C)C)CC31CCN(C(=O)CN(C)C)CC1	.	4	9	-5	15	14
CN1[C@@H]2c3ccc(-c4ccncc4)c(=O)n3C[C@H]1[C@H](CO)[C@H]2C(=O)NCCc1ccccc1	5	-1	.	1	4	4
CCn1c(SC)nnc1-c1nn(-c2ccccc2)ccc1=O	8	-4	.	103*	-9	-6
C[C@H]1CN([C@@H](C)CO)C(=O)Cc2cc(N(C)C)ccc2O[C@H]1CN(C)Cc1ccc(Cl)c(Cl)c1	.	.	-5	.	.	11
O=C(c1cccnc1)N1CC(=O)N2[C@H](C1)[C@H](c1ccc(-c3cccnc3)cc1)[C@@H]2CO	.	32*	-3	2	-11	-3
COc1ccc2c3c(n(C)c2c1)[C@@H](CO)N(Cc1ccccc1OC)CC31CCN(C)CC1	.	26*	-13	4	-20	-4
C[C@@H]1CCCCO[C@H](CN(C)C(=O)Nc2ccc(C(F)(F)F)cc2)[C@H](C)CN([C@@H](C)CO)C(=O)c2cc(N(C)C)ccc2O1	-2	5	4	-1	78*	9
C[C@@H]1CN([C@@H](C)CO)C(=O)Cc2cc(NC(=O)Nc3ccc(C(F)(F)F)cc3)ccc2O[C@H]1CN(C)C(=O)Nc1ccccc1	-2	1	-7	4	-17	-11
SMILES	RAD54 inh	AF4-AF9 inh	PGC1a acetyl inh	ERAP1 inh	RAD52 inh	GSIS activator
COCCNC(=O)C[C@H]1CC[C@@H]2[C@@H](COc3ccc(NC(=O)Cc4ccccc4)cc3C(=O)N2C)O1	2	-3	5	.	3	9
Oc1cc2c(cc1O)[C@H]1c3ccc(O)c(O)c3OC[C@@]1(O)C2	9	?	0	22	-14	2
COc1ccc(C2CC(=O)C(c3ccc(Cl)c(Cl)c3)=CN2Cc2ccccc2)cc1 (stereo not drawn)	.	.	.	2	2	.
c1ccc(-c2nc(N3CCCCCC3)c3ccccc3n2)nc1	56*	.	9	.	.	.
Cc1c(CCOC(=O)c2ccc(Cl)cc2Cl)sc[n+]1CC(=O)c1ccccc1	.	9	.	0	37	-16
OC[C@@H]1[C@H](c2ccc(C#CC3CCCC3)cc2)[C@H]2CN(CCC(F)(F)F)CCCCN12	15	25*	81*	1	34	4
O=C(N/N=C/c1ccc(O)cc1O)NC12CC3CC(CC(C3)C1)C2	6	-2	10	0	8	41*
O=C(C1CCC1)N1C[C@@H]2N[C@H](C1)C2c1ccc(-c2ccccc2F)cc1 (stereo partly drawn)	.	3	7	-3	5	9
Nc1c2c(nc3cccc(Cl)c13)N(c1ccccc1)CC2	.	2	.	1	-22	3
C=CCn1c(SCC(=O)N2CCOCC2)nc2c([nH]c3ccccc32)c1=O	-2	0	-5	-3	-9	43*
C[C@H](O)C#Cc1ccc2c(c1)O[C@@H](CN(C)CC1CCOCC1)[C@H](C)CN([C@H](C)CO)S2(=O)=O	-6	.	5	.	.	20
CCSc1ccc(-c2nn(-c3ccccc3)cc2/C=C(/C#N)C(=O)NC)cc1	0	.	.	.	.	65*
COc1cc2c(cc1OC)-c1cc(Nc3ccccc3C)nc(=O)n1CC2	-14	2	8	3	6	53*
Cn1c(N)c(C(=O)CSc2nc3ccccc3n2-c2ccccc2)c(=O)n(C)c1=O	1	.	0	.	.	63*
CCCNC(=O)N1[C@@H](CO)[C@@H](c2ccccc2)[C@@H]1CNC(=O)c1cccc(F)c1	6	-2	10	-2	-60	-14
O=C(c1ccncc1)N1CC(=O)N2[C@@H](CO)[C@H](c3ccc(-c4cccnc4)cc3)[C@@H]2C1	.	-5	7	1	-17	-1
